# From PubChem BioAssay
# Tb PYK inh: blocks Trypanosoma brucei pyruvate kinase; Q57TT1; TbPYK enzyme, Kinase-Glo Plus ATP luminescence, 45 min; Potency, µM (series often up to 76.8 µM), for inactives: at the highest dose activity, negative = inhibition, actives largely listed as inhibitors; 410,000 compounds, 0.12% hits; AID 624173; active = well fitted curve in the direction sought with a large enough effect; an effect the other way counts as inactive or inconclusive; note: potency is the fitted concentration of half-maximal effect; % is set by controls: 0 for no effect and ±100 for the full control effect; nearly all actives have a fitted effect of over 50% in size
#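 Screened from lowest to highest concentration, compounds were pinned into TbPYK/substrate mixtures, and ADP (130 uM final) was added. Plates sat at room temperature for 45 min prior to Kinase-Glo Plus detection by luminescence.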
# NS1 function inh: blocks influenza NS1 protein function. Potency, µM (doses to about 46.1 µM), without a hit: at the highest dose activity, positive = more growth. 270,000 compounds, 0.4% hits; note: potency is the fitted concentration of half-maximal effect; actives are rising curves; nearly all actives have a fitted effect of over 50% in size
#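 A cell-based growth assay was used: compounds that relieve NS1-induced slow growth of budding yeast raise OD600. Assay medium was yeast nitrogen base with ammonium sulphate and -URA supplement, pH 6.0, with 2% galactose.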
# Cycloheximide cs: affects cycloheximide protein synthesis inhibition readout, counter-screen. cell reporter, cycloheximide protein synthesis inhibition counterscreen. max response, %. 300,000 compounds, 12% hits. AID 2314; in the data active = max response mostly above about 13%, no sharp cut-off; inactive = mostly below about 14%; note: read at 38.3 µM for the half of the compounds with a filed dose; 0% is about no effect
# Shiga toxin inh: inhibitors of Shiga toxin in Vero cells. 290,000 compounds, 9.2% hits. Vero cells, Shiga toxin protein synthesis inhibition reporter. inhibition, % at 38.7 µM; in the data active = inhibition mostly above about 28%, no sharp cut-off; inactive = mostly below about 43%; note: 0% is about no effect
# SARS PLpro yeast: inhibitors of SARS-CoV papain-like protease in yeast | 330,000 compounds, 0.19% hits | S. cerevisiae expressing SARS-CoV PLpro, growth rescue | Potency, µM (top dose mostly 32.9 µM), for the others: at the top dose activity, positive = growth rescue, hits mostly activators; note: potency is the fitted concentration of half-maximal effect; 0% is about no effect; nearly all actives have a fitted effect of over 55% in size
# LmPK inh: blocks Leishmania mexicana pyruvate kinase activity; Q27686; purified LmPK, Kinase-Glo ATP luminescence, 1 h; Potency, µM (titrated, usually from 57.5 µM), for the others: at the top dose activity change, negative = inhibition, most hits filed as inhibitors; 290,000 compounds, 0.37% hits; AID 1721; active = well fitted curve in the direction sought with a large enough effect; an effect the other way counts as inactive or inconclusive; note: potency is the fitted concentration of half-maximal effect; % is set by controls: 0 for no effect and ±100 for the full control effect
# Target sequence (Q27686 whole entry, looked up): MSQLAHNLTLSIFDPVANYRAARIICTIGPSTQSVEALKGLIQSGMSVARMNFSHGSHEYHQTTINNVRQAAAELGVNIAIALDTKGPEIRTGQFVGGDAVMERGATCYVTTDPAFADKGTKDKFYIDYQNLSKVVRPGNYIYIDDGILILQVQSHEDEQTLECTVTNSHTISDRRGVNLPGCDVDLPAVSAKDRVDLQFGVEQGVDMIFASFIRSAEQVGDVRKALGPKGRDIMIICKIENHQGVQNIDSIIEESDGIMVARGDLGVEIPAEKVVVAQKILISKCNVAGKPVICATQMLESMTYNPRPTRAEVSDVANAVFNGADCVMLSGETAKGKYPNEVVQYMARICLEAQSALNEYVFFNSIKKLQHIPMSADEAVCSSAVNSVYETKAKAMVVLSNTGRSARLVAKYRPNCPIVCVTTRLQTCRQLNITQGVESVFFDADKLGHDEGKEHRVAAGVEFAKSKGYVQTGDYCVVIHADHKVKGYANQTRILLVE
#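 Purified LmPK (0.1 nM) converted ADP (0.1 mM) to ATP with PEP (0.5 mM) in imidazole buffer pH 7.2 with KCl and MgCl2, 1 h at room temperature. ATP was read by Kinase-Glo luminescence; data normalized to uninhibited and no-enzyme controls.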
# Active calls of the source: *; u = inconclusive; x = not tested or not shown; [ ] = dose if it differs, or a comment. The full list was thinned out, with hits kept by preference. Unless noted, calls come from the whole dose curve.
SMILES,Tb PYK inh,NS1 function inh,Cycloheximide cs,Shiga toxin inh,SARS PLpro yeast,LmPK inh
CCC(C(=O)OCc1csc(CC(=O)Nc2ccccc2C)n1)c1ccccc1 (configuration not stated),-11.6%,x,x,x,-1.1%,x
COc1cccc(-c2nc3ccc(C(=O)N4CCCC(O)C4)cc3o2)c1 (configuration not stated),-7.4%,-4.6%,58.8*,111.7*,1.0%,-7.1%
COCC1CCN(C(=O)c2cc(COc3ccc(F)cc3Cl)on2)C1 (configuration not stated),-0.6%,x,x,x,x,x
COc1cc(C=O)ccc1OCc1ccccc1Br,4.5%,-38.1%,60.8*,73.7*,2.5%,-29.0%
OCc1c(OCc2cccc(F)c2)ccc2ccccc12,-0.2%,-78.4%,25.4*,x,x,19.1%
CC1SCC(=O)N(CC(=O)Nc2ccc3c(c2)OCO3)C1=O (configuration not stated),5.4%,11.0%,-1.8,25.4,-1.6%,-6.4%
Cc1cc(C)n(-c2nnc(C)n2/N=C/c2cc(Br)ccc2OCc2ccccc2)n1,-0.6%,-45.9%,20.2*,37.9,-5.3%,2.4%
Cc1ccc2nc(-c3cccc(S(=O)(=O)N4CC(C)OC(C)C4)c3)cn2c1 (configuration not stated),-19.1%,-19.4%,17.0*,18.2,5.5%,7.5%
Fc1ccccc1NC(=S)Nc1ccc(Br)cc1,-4.3%,-17.0%,17.2*,18.4*,-22.5%,-6.4%
O=C(COC(=O)CCc1ccccc1)NCc1ccc2c(c1)OCO2,-0.2%,x,x,x,-11.6%,x
COc1ccc(CCN2CC(C(=O)NCCc3cccc(F)c3)CCC2=O)cc1 (configuration not stated),5.9%,3.0%,1.2,-1.2,-3.5%,-10.5%
Cc1ccc(OCC(=O)Nc2cccc(-c3nnc(-c4ccccc4)o3)c2)c(C)c1,-0.7%,0.8%,1.1,9.6,6.9%,5.3%
COc1ccc(C2=CC(=O)C=CC2=O)cc1,x,-140.1%,9.3*,-1.5,-5.0%,2.51µM*
Cc1csc(NC(=O)c2cc3c(s2)CCCCC3)n1,-22.2%,0.5%,14.8*,1.7,-25.5%,u
O=C(O)CSc1nc2sc3c(c2c(=O)n1Cc1ccccc1)CCCCC3,1.8%,11.1%,26.4*,39.9*,-2.6%,3.3%
COc1ccccc1-n1cc(-c2ccc([N+](=O)[O-])cc2)[nH]c1=S,u,9.7%,-1.1,19.9,1.1%,-3.3%
O=C(N/N=C\c1ccccn1)c1cccc(C(=O)N/N=C\c2ccccn2)n1,1.7%,x,x,x,x,x
O=C(Nc1ccc(N2CCCCCC2)cc1)c1cccc(S(=O)(=O)N2CCOCC2)c1,-15.9%,x,x,x,4.8%,x
CCn1cc(CN2CCC(C(=O)Nc3cccc(-c4cccc(OC)c4)c3)CC2)cn1,5.9%,-0.2%,-3.1,-2.0,-3.7%,1.2%
Cc1cc(C(=O)Nc2ccc3c(c2)CCC3)ccc1[N+](=O)[O-],-8.6%,x,x,x,x,x
COC(=O)C1CCN(C2CN(Cc3ccc([N+](=O)[O-])cc3)S(=O)(=O)C2)CC1 (configuration not stated),1.8%,x,x,x,x,x
COc1cccc(CNC(=O)C(C)n2c(=O)cc(-c3ccccc3)c3c(C)nn(C)c32)c1 (configuration not stated),-6.4%,x,x,x,x,x
O=C(NC(=S)Nc1ccc(N2CCCC2)cc1)c1ccc(F)cc1,-7.2%,0.2%,-1.9,5.9,-3.0%,2.3%
COc1ccc(/C=C/C2=NNC(=O)CC2)cc1,-2.7%,x,26.6*,65.8,0.2%,2.1%
Cc1ccc2nc(N/C(=N/S(=O)(=O)c3ccc(F)cc3F)c3ccccc3)sc2c1,3.0%,x,30.7*,66.2*,1.7%,3.3%
SMILES,Tb PYK inh,NS1 function inh,Cycloheximide cs,Shiga toxin inh,SARS PLpro yeast,LmPK inh
CCOC(=O)c1ccc(NC(=S)Nc2cccc(C)n2)cc1,-0.4%,20.2%,0.8,-7.6,23.4%,-0.9%
CN1C(=O)C2(Nc3ccccc3-c3nc4ccccc4n32)c2ccccc21 (configuration not stated),4.0%,-37.3%,7.0,6.2,0.1%,-2.0%
CC(NC(=O)CCc1nnc(-c2ccccc2)o1)c1ccccc1 (configuration not stated),3.6%,-3.0%,35.3*,124.1*,-1.5%,-4.3%
Cc1ccccc1Cn1nnc(C(=O)Nc2cccc(C)c2C)c1N,-1.8%,-66.1%,30.0*,30.2,-31.4%,-0.1%
N#C/C(=C(/O)CN1CCCCC1)c1nc(-c2ccc(Cl)cc2)cs1,-4.5%,17.0%,18.3*,50.1*,5.5%,-2.5%
CCOC(=O)C1(C)CCCCCN1C(=O)c1csnn1 (configuration not stated),6.3%,x,x,x,x,x
O=c1oc2ccc(Br)cc2cc1-c1nc(-c2ccccc2)no1,0.3%,x,x,x,x,x
CSc1nc2sc3c(c2c(=O)n1C)CCC(C)C3 (configuration not stated),-12.5%,-2.4%,22.0*,11.2,5.2%,-5.4%
CCn1c2ccccc2c2cc(/C=N/NC(=O)c3cc(O)cc(O)c3)ccc21,-0.2%,-8.2%,4.1,6.4,-0.6%,8.6%
N#C/C(=C/c1ccc(N2CCCCC2)o1)c1cccc(F)c1,-37.8%,-50.9%,39.2*,64.8*,-28.7%,-1.3%
CCc1ccccc1NC(=O)c1nnn(CC(=O)Nc2c(C)cc(C)cc2C)c1N,-0.4%,x,x,x,x,x
CSc1ccccc1OCc1cc(C(=O)NCc2ccc(C)s2)no1,3.3%,-6.8%,22.7*,41.2*,-0.8%,-0.5%
CCN(C[C@H]1N[C@@](Cc2ccccc2)(C(=O)OC)[C@H]2C(=O)N(C)C(=O)[C@@H]12)C(C)=O,5.7%,x,x,x,3.1%,x
CCOc1ccc2nc(N3CCCC(C(=O)N4CCN(CC)CC4)C3)sc2c1 (configuration not stated),22.2%,1.9%,25.5*,38.4,3.3%,0.5%
Cc1ccc(C(C)C)c(OCC(=O)Nc2ccc(-c3nc4ncccc4o3)cc2C)c1,-0.4%,x,x,x,x,x
CCC(=O)Nc1ccc(NC(=O)CSc2nnnn2C(C)C)cc1,-6.7%,5.2%,1.4,-12.0,7.9%,0.3%
S=C(NCc1ccco1)Nc1ccc(Br)cn1,-5.9%,5.3%,11.0*,19.5,-5.9%,-2.7%
CNc1nc(N)c(C(=O)Nc2cc(C)on2)s1,-26.7%,x,30.1*,88.2*,-1.1%,11.1%
O=C(CSc1ccc2ccccc2c1)NCCc1ccc(O)c(O)c1,31.6µM*,x,17.4,9.9,-0.8%,-0.6%
C=CCOc1ccc(C2C(C(=O)c3ccco3)=C(O)C(=O)N2c2nnc(C)s2)cc1 (configuration not stated),-18.4%,14.9%,22.8*,71.5*,-0.4%,-4.6%
CCOc1ccccc1CNC(=O)c1oc2ccc3c(c2c1C)C(=O)CC(C)(C)O3,3.7%,x,x,x,x,x
CCSc1nnc(NC(=O)CSc2nc3c(cc2C#N)CCCC3)s1,4.8%,2.9%,20.7,25.1,-2.6%,-0.1%
CN1CCCC(OC(=O)c2ccc(C(C)(C)C)cc2)C1 (configuration not stated),1.2%,-3.6%,17.8*,28.3,-0.7%,5.2%
Fc1ccc(-c2nnn(Cc3ccccc3Cl)n2)cc1,-1.3%,-3.9%,35.9*,99.0*,-3.9%,-0.9%
